In the library only some 11% were active in any assay of this set; here they are far more common.
VACV Venus inh: vaccinia inhibition (Venus reporter) | Vaccinia virus Venus reporter expression, fluorescence | Potency, µM (doses to about 36.5 µM), for the others: at the highest dose activity change, negative = inhibition, actives largely listed as inhibitors | 330,000 compounds, 0.46% hits | AID 720580; calls by dose curve; tested in A549 cells; also: % is scaled to controls: 0 for no effect and ±100 for the full control effect; nearly all actives have a fitted effect of over 30% in size
Pf growth 96h: inhibits malaria parasite growth, 96 h. P. falciparum luciferase reporter growth, 96 h. Potency, µM (series often up to 28.7 µM), for the others: at the top dose activity change, negative = inhibition, hits mostly inhibitors. 320,000 compounds, 6.9% hits; also: % is scaled to controls: 0 for no effect and ±100 for the full control effect
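Readout is luminescence from an integrated firefly luciferase in P. falciparum. Red cells, 2% hematocrit and 0.05% parasitemia final, were cultured with compound through two parasite generations (96 hours) at 37 C, 5% CO2.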
NS1 function inh: blocks influenza NS1 protein function; 270,000 compounds, 0.4% hits; AID 2326; Potency, µM (series often up to 46.1 µM), for inactives: at the highest dose activity, positive = more growth; calls by dose curve; also: actives are rising curves; nearly all actives have a fitted effect of over 50% in size
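S. cerevisiae expressing influenza A NS1, grown in glucose, washed, then diluted 1:100 into pH 6.0 -URA galactose medium with 23 nl compound. Growth recovery read as OD600; NS1-free strain serves as control.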
Vaccinia mCherry: inhibitors of vaccinia virus infection (mCherry reporter signal); Vaccinia virus mCherry reporter infection, fluorescence; Potency, µM (doses to about 36.5 µM), for inactives: top-dose activity change, negative = inhibition, usual class: inhibitors; 310,000 compounds, 0.63% hits; AID 720579; calls by dose curve; tested in A549 cells; also: % is scaled to controls: 0 for no effect and ±100 for the full control effect; nearly all actives have a fitted effect of over 35% in size
HCV inhibitor: blocks hepatitis C virus; Huh7.5.1 HCVcc-Cre infection, luciferase reporter, 44 h; Potency, µM (series often up to 41.8 µM), without a hit: top-dose activity change, negative = inhibition, most hits filed as inhibitors; 340,000 compounds, 3.4% hits; AID 651820; also: % is scaled to controls: 0 for no effect and ±100 for the full control effect
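A cell-based infection assay in which seeded cells (1,000 per well) receive test compound after 4 h, are inoculated with HCVcc-Cre at approximately 0.5 moi, and are incubated 44 h before luminescence detection.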
Pf growth 48h: P. falciparum growth inhibition at 48 hours (one generation); Potency, µM (doses to about 28.7 µM), inactives show top-dose activity change, negative = inhibition, actives largely listed as inhibitors; AID 504832; 310,000 compounds, 5.9% hits; P. falciparum luciferase growth in erythrocytes, 48 h; also: % is scaled to controls: 0 for no effect and ±100 for the full control effect
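Growth was read as firefly luciferase luminescence after a 48 h, 37 C, 5% CO2 exposure of compounds to reporter-bearing P. falciparum cultures (0.1% parasitemia, 2% hematocrit final) in Albumax-supplemented RPMI 1640.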
* = called active by the depositor; i = inactive; ? = inconclusive; . = no result given; [ ] = dose if it differs, or a comment. Unless noted, calls follow the shape of the dose curve; as a rule, active = well fitted inhibition curve with a large enough effect; inconclusive = small, poorly fitted or top-dose-only effect, or another doubt; inactive = no such curve, though single readings can be large or run the other way. Potency is read from the fitted curve at half-maximal effect.

SMILES | VACV Venus inh | Pf growth 96h | NS1 function inh | Vaccinia mCherry | HCV inhibitor | Pf growth 48h
CCOc1ccccc1NC(=O)CCn1c(=O)oc2ccccc21 | . | 6.6µM* | -16% | . | -13% | 13%
Cc1ncc(CO)c(/C=N/NC(=O)c2ccc(Br)cc2)c1O | . | ? | 4% | . | 9% | ?
c1ccc2c(c1)oc1c(NCC3CCCO3)ncnc12 (stereo not drawn) | . | 19% | -5% | . | -25% | 51%
COc1ccc2[nH]c3c(N4CCN(Cc5ccc6c(c5)OCO6)CC4)ncnc3c2c1 | ? | 5.9µM* | -45% | . | ? | 4.1µM*
CS(=O)(=O)N(CC(=O)N1CCN(c2ccccc2F)CC1)c1cc(C(F)(F)F)ccc1Cl | -16% | 10µM* | -10% | -5% | ? | .
Cc1cc(NS(=O)(=O)c2ccc(NC(=S)Nc3ccc(Cl)cc3C)cc2)no1 | -13% | 0% | -2% | i | 23% | 20%
CC1=CC(C)(C)[N+](C)(C)c2ccc(C)cc21 | -25% | ? | 1% | -23% | 11% | 2.6µM*
COC(=O)c1sc2cc(C(F)(F)F)cnc2c1-c1cccnc1 | . | 25% | 2% | . | 0.56µM* | -12%
Cc1ccccc1OCC(O)CN1CCN(CCN2C(=O)c3cccc4cccc(c34)C2=O)CC1 (stereo not drawn) | -27% | ? | -4% | -14% | ? | 0%
c1cnc(N2CCN(Cc3c[nH]c4ccccc34)CC2)nc1 | 13µM* | 2% | -4% | . | -6% | 3%
Cc1ccc(-c2csc3ncnc(NCCN4CCOCC4)c23)cc1 | -18% | 10µM* | -16% | -23% | ? | 13µM*
CCOC(=O)C1=C(C)N(CC(C)C)C(=O)/C1=C\c1cccs1 | -2%[7.34 µM] | ? | 0% | -17%[7.34 µM] | ? | -10%
CCCCC1(O)CC(C(F)(F)F)=NN1C(=O)COc1ccccc1 (stereo not drawn) | -24% | 0.12µM* | -9% | -19% | -17% | -9%
CCOC(=O)c1sc(NC(=O)CSc2nnc(Cc3ccccc3)o2)c(C(=O)OCC)c1C | . | ? | 24% | . | 6.3µM* | .
CC(=O)Nc1ccc(C(=O)OCC(=O)NCc2ccccc2)cc1 | -25% | -9%[5.75 µM] | 2% | -13% | -9% | -12%
Cc1cccc(C2c3[nH]c4ccccc4c3CCN2Cc2ccc(C)s2)n1 (stereo not drawn) | -1% | -3% | -8% | ? | 8% | ?
COc1cc2c3cc1Oc1c(OC)c(OC)cc4c1[C@H](Cc1ccc(cc1)Oc1cc(ccc1O)C[C@H]3N(C)CC2)N(C)CC4 | ? | . | . | ? | 11µM* | .
Cc1cc(C(F)(F)F)c2c(C)nn(CCc3nn[nH]n3)c2n1 | 8% | 9% | -4% | . | -4% | 2%
COc1cc(NC(=O)CNc2ccc(Cl)c(S(=O)(=O)N3CCOCC3)c2)cc(OC)c1 | . | ? | . | . | ? | 5.2µM*
COc1cc2[nH]c(=S)nc(NCc3ccccc3)c2cc1OC | . | 0.52µM* | -2% | . | -21% | -19%
C=CCC[C@@H](Cc1ccc(F)cc1)C(=O)OC[C@@H](Cc1c[nH]c2ccccc12)NC(=O)[C@H](CC=C)CC(=O)N[C@H](CO)Cc1ccccc1 | 11µM* | . | . | -32% | ? | .
COc1cccc(CSc2nc3n(n2)C(c2cccnc2)C(C(=O)Nc2ccccc2C)=C(C)N3)c1 (stereo not drawn) | 0% | . | . | -6% | . | .
COc1cccc(N2CCN(C(=O)CCS(=O)(=O)c3ccc4c(c3)oc(=O)n4C)CC2)c1 | -4% | 5.2µM* | 12% | -27% | 0% | ?
CCN1C[C@@H]2[C@@H]3C(=O)N(C)C(=O)[C@@H]3[C@](CC)(C1=O)N2C(=O)c1ccc(C(F)(F)F)cc1 | -5% | . | . | i | ? | .
CC(=O)Nc1ccc(/C=C/c2nc3ccccc3o2)cc1 | . | 129% | -34% | . | ? | .
SMILES | VACV Venus inh | Pf growth 96h | NS1 function inh | Vaccinia mCherry | HCV inhibitor | Pf growth 48h
CCCC1CCC(c2ccc(C(=O)NN)cc2)CC1 (stereo not drawn) | -5% | 50% | 13% | -6% | 8% | -30%
CCN(C(=O)c1cccnc1)c1ccccc1 | 3% | 1% | 8% | -6% | 11% | 1%
Cc1ccc(Cc2cn3cc(-c4ccc(F)cc4)nc3s2)cc1 | 2% | . | . | -7% | . | .
CCN(CC)C(=O)C1CCN(c2nnc(C)c3c(C)n(-c4ccc(Cl)cc4)nc23)CC1 | -17% | . | . | -10% | . | .
CC(=O)NC1=NN(C(C)=O)C2(CCCCC2)S1 | -10% | -12% | 5% | -11% | 2.8µM* | -16%
COc1ccc2cc(CNCCOCCOCCNCc3ccc4cc(OC)ccc4c3)ccc2c1 | ? | . | . | ? | 4µM* | .
C=CCN(c1ccccc1OC)S(=O)(=O)c1cccc(C(=O)Nc2nnc(C3CC3)s2)c1 | -12% | 9.3µM* | . | -8% | -18% | 10µM*
Cc1cc2c(C)cc(=O)[nH]c2cc1NC(=O)CCl | . | 8.3µM* | 6% | . | 11µM* | ?
OCC[n+]1c2ccccc2nc2ccc(N3CCOCC3)cc21 | 2% | 0.26µM* | 5% | -12% | 1% | 0.33µM*
CCOc1cc(S(=O)(=O)Nc2ccc(CC)cc2)ccc1Cl | . | . | -36% | . | -1% | 28%
Brc1cc2c(cc1CN1CCN(c3ccccc3)CC1)OCCO2 | 5% | 12% | -5% | ? | 3% | 6%
CC12CC3CC(C)(C1)CC(C(=O)NCc1cccnc1)(C3)C2 | -5% | 3.7µM* | 1% | -5% | 15% | 52%
O=C(NCC1CC1)c1cccc2c(-c3ccc(F)c(F)c3)coc12 | -8% | . | . | 22% | . | .
O=C(Nc1cccc(-n2cccn2)c1)C1CCCN(Cc2cc3ccccc3[nH]2)C1 (stereo not drawn) | -28% | -30% | 29% | 13µM* | ? | ?
COC(=O)/C=c1/sc2n(c1=O)CCN=2 | 4% | 16% | -1% | 3% | -6% | -3%
COc1cccc(N(C(=O)Cn2nnc(-c3ccc(Cl)cc3)n2)C(C(=O)NCC2CCCO2)c2ccc(C)cc2)c1 (stereo not drawn) | -8% | ? | 4% | -14% | 18% | -17%
